This is a sample that favours compounds with a hit; in the whole collection about 21% have one here.
Pf growth 48h = P. falciparum growth inhibition at 48 hours (one generation); 310,000 compounds, 5.9% hits; Potency, µM (series often up to 28.7 µM), inactives show top-dose activity change, negative = inhibition, hits mostly inhibitors; AID 504832; P. falciparum luciferase growth in erythrocytes, 48 h; also: potency is read from the fitted curve at half-maximal effect; % is scaled to controls: 0 for no effect and ±100 for the full control effect
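First compound was added to culture medium, then infected red cells at 0.1% parasitemia and 2% hematocrit (final). After incubation at 37 C under 5% CO2, luciferase detection reagent was dispensed and light output recorded.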
CHX counter = counter-screen hit for Shiga toxin inhibitors, cycloheximide; cell reporter, cycloheximide protein synthesis inhibition counterscreen; max response, %; 300,000 compounds, 12% hits; in the data active = max response mostly above about 13%, no sharp cut-off; inactive = mostly below about 14%; also: read at 38.3 µM for the half of the compounds with a filed dose; 0% is about no effect
HCV inh = blocks hepatitis C virus; Huh7.5.1 HCVcc-Cre infection, luciferase reporter, 44 h; Potency, µM (series often up to 41.8 µM), inactives show at the top dose activity change, negative = inhibition, hits mostly inhibitors; 340,000 compounds, 3.4% hits; AID 651820; also: potency is read from the fitted curve at half-maximal effect; % is scaled to controls: 0 for no effect and ±100 for the full control effect
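Antiviral activity was scored by luciferase reporter output from cells infected with HCVcc-Cre (~0.5 moi) in presence of compound, 44 h infection period, cells seeded 1,000/well 4 h prior.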
HCMV antiviral = inhibitors of human cytomegalovirus | HFF cells, HCMV-luciferase reporter, 72 h; hits give low values | activity change, negative = inhibition, % at 57.5 µM | 410,000 compounds, 4.5% hits; in the data active = activity change below about -60%; inconclusive = no clear call, values can overlap the other calls; inactive = above about -39%; also: % is scaled to controls: 0 for no effect and ±100 for the full control effect
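Cell-based, HFFs, 1000 cells/well, 16 h 37C; cpds in DMSO + HCMV-luc, MOI 1 PFU/cell; 72 h 37C; OneGlo luminescence after 5 min RT; norm. to buffer vs Salinomycin 10uM.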
Pf growth 96h = P. falciparum growth inhibition at 96 hour, primary screen for plastid delayed-death inhibitors; P. falciparum luciferase reporter growth, 96 h; Potency, µM (doses to about 28.7 µM), inactives show top-dose activity change, negative = inhibition, actives largely listed as inhibitors; 320,000 compounds, 6.9% hits; also: potency is read from the fitted curve at half-maximal effect; % is scaled to controls: 0 for no effect and ±100 for the full control effect
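Compounds incubated with erythrocytes infected by luciferase-expressing P. falciparum (2% hematocrit, 0.05% parasitemia final) for 96 hours, 37 C in 5% CO2. Growth inhibition scored as decreased luciferase luminescence.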
Shiga toxin inh = Shiga toxin inhibition. Vero cells, Shiga toxin protein synthesis inhibition reporter. inhibition, % at 38.7 µM. 290,000 compounds, 9.2% hits. AID 2315; in the data active = inhibition mostly above about 28%, no sharp cut-off; inactive = mostly below about 43%; also: 0% is about no effect
The depositor's hits bear a star; i = inactive; ? = inconclusive; nt = no result shown; ! = not active in a repeat. Unless noted, calls follow the shape of the dose curve; as a rule, active = well fitted inhibition curve with a large enough effect; inconclusive = small, poorly fitted or top-dose-only effect, or another doubt; inactive = no such curve, though single readings can be large or run the other way.

SMILES | Pf growth 48h | CHX counter | HCV inh | HCMV antiviral | Pf growth 96h | Shiga toxin inh
CN1CCN(CCCNC(=O)c2ccc3c(c2)N(Cc2ccc(F)cc2)CCS3)CC1 | ? | -9 | ? | -37 | 10µM* | -21
O=C(NCCOc1ccccc1)c1ccccc1Cl | 108% | 43* | 1% | ? | 20% | 55*
CCN(CC)c1c2c(c(C#N)c3nc4ccccc4n13)CCC2 | ? | -3 | ? | -21 | ? | -2
Cc1ccc(NC(=O)CNC(=O)c2ccc(C)o2)cc1 | 47% | 12 | 13% | -1 | 1% | 9
O=C(NCc1cccs1)c1ccc2c(=O)n3nc(Nc4ccccc4)sc3nc2c1 | nt | nt | nt | -4 | nt | nt
COc1ccccc1N/C=C(\C#N)c1nc2ccccc2[nH]1 | ? | 12 | ? | 88 | 125% | 2
CC(=O)N1c2ccccc2CC1C(=O)N1CCN(c2ccccc2F)CC1 (stereo not given) | nt | nt | nt | 7 | nt | nt
CCOC(=O)Cn1c(=O)n(-c2ccccc2OC)c2nc(-c3ccc(C(C)C)cc3)nc(C(N)=O)c21 | nt | nt | nt | 6 | nt | nt
CCC(=O)N1CCCC(C(=O)c2ccc(-c3ccccc3)cc2)C1 (stereo not given) | 18% | 13* | -21% | 23 | -11% | 47
Cc1ccc2c(c1)sc[n+]2Cc1ccccc1 | 69% | 42* | 10µM* | 29 | 22% | 82*
COC1=C(Nc2ccc(OC)cc2)C(=O)c2ccccc2C1=O | 2.3µM* | 52* | 3% | 6 | ? | 133*
CC(=O)Nc1ccc(S(=O)(=O)NC(=O)C23CC4CC(CC(C4)C2)C3)cc1 | nt | -3 | 2% | -23 | 0.93µM* | -10
Cc1ccc(O)c(NS(=O)(=O)c2cccc3nsnc23)c1 | 28% | 14* | -17% | ? | 24% | -4
CNc1ncnc2c1ncn2[C@H]1CN(Cc2ccco2)C[C@@H](CO)O1 | nt | nt | nt | -26 | nt | nt
C/C(=N\NC(=O)c1ccn[nH]1)c1cn(C)nc1C | 126% | 44* | 4% | 31 | 137% | 117*
NC(=O)c1ccccc1-c1nc(-c2ccccc2)no1 | 88% | 44* | 8% | 110 | 147% | 95*
CC1C(=O)N(Cc2cn(CCC3OCCO3)nn2)CCS(=O)(=O)N1Cc1ccc(-c2ccc(F)nc2)cc1 (stereo not given) | nt | nt | nt | -24 | nt | nt
CCCOc1ccc(C(=O)CCC(=O)OCC(=O)Nc2cccc(S(N)(=O)=O)c2)cc1 | 64% | nt | 26% | -13 | 42% | nt
CC1CCCC(C)N1/N=C/c1ccc(C#N)cc1 (stereo not given) | 3% | 26* | 8% | 47 | 118% | 58
C=COC(=O)/C=C/C | nt | -4 | nt | nt | nt | -10
CC1CCN(CCCn2c(SCC(=O)Nc3ccccc3Cl)nc3ccccc3c2=O)CC1 | -28% | -10 | 11µM* | -12 | -5% | -20
CC1(C)CC2CC(C)(CN2C(=O)c2ccc([N+](=O)[O-])cc2[N+](=O)[O-])C1 (stereo not given) | -18% | -4 | 11% | -9 | -18% | 13
CCN1CCN(c2c(S(=O)(=O)c3ccccc3)cnc3ccc(Cl)cc23)CC1 | nt | nt | nt | -27 | nt | nt
Nc1ncnc2c1ncn2C1OC(CO)C2OC21 (stereo not given) | nt | nt | nt | -12 | nt | nt
CCN1CCc2c(sc(NC(=O)c3ccc(C(=O)c4ccccc4)cc3)c2C(N)=O)C1 | ? | -3 | ? | -7 | ? | -11
SMILES | Pf growth 48h | CHX counter | HCV inh | HCMV antiviral | Pf growth 96h | Shiga toxin inh
COCCNC(=O)CSc1nc2cc3c(cc2c(=O)n1CCCC(=O)NCc1ccc(OC)cc1)OCO3 | 4% | 11 | 2% | -62*! | ? | 2
COc1ccc(C)cc1NCc1nnc2n1CCCCC2 | nt | nt | nt | 4 | nt | nt
CCn1c(=O)cc(OCC(=O)N2CCc3ccccc32)c2ccccc21 | 37% | -4 | 13% | -21 | ? | -8
O=C(Nc1ccc(N2CCCC2)cc1)c1cccc(-c2cc3ccccc3oc2=O)c1 | 9% | 8 | -4% | -63* | 0.41µM* | 14
O=C(NCCc1c[nH]c2ccccc12)c1ccc(F)cc1F | 78% | 25* | 4% | 23 | 94% | 116*
COc1cc(Br)cc(/C=N/NC(=O)Cc2ccc(C(F)(F)F)cc2[N+](=O)[O-])c1O | ? | -2 | ? | -102* | ? | -5
Cc1cc(F)ccc1NS(=O)(=O)c1cccc2nsnc12 | 124% | 4 | 0% | -3 | -25% | 2
C/C(=N\NC(=O)c1ccccc1O)c1ccc(NC(=O)Cc2ccccc2)cc1 | 5% | 29* | 20% | 194 | 0% | 41*
Cc1ccccc1NC(=O)CSc1ccncc1 | 10% | 14* | -5% | 0 | 3% | 26
CC(=O)N(Cc1cc2cc(C)c(C)cc2n2nnnc12)CC1COCCO1 (stereo not given) | 33% | -2 | -4% | 11 | 2.9µM* | -17
CC(=O)c1sc(N/N=C\c2cccc(Br)c2)nc1C | -67% | 67* | 1% | -13 | -65% | 85*
Fc1ccc(NC(=S)NCc2ccc3c(c2)OCO3)cc1 | -5% | -1 | 28% | -6 | 40% | 25
Cc1cccc(Nc2nc(-c3ccccc3)nc3ccccc23)c1 | nt | nt | nt | -32 | nt | nt
Cc1ccc(CNc2ccc(Cl)cc2[N+](=O)[O-])cc1 | 30% | 48* | 7% | 39 | -17% | 72*
CC1(C)Cc2c(sc(NC(=O)Nc3ccccc3)c2C(N)=O)CO1 | 65% | 33* | -9% | 154 | ? | 72
COc1cccc(OC)c1C(=O)Nc1cccc(S(=O)(=O)Nc2ccccc2Cl)c1 | nt | nt | -2% | 0 | nt | nt
C=CC(=O)Nc1sc2c(c1C(N)=O)CCCC2 | ? | nt | ? | 14 | 40% | nt
O=C(NCc1cccnc1)c1ccc(CN2CCc3ccccc3C2)cc1 | -8% | 2 | -1% | 12 | 25% | -5
N#C/C(=C(/O)c1ccco1)c1nc2ccccc2[nH]1 | 31% | 21 | 21% | -12 | ? | 3
CC(C)(C)c1ccc(C(=O)OCC(=O)NC2CC2)cc1 | 9.3µM* | nt | -12% | -18 | ? | nt
CCCOC(=O)c1ccc(NC(=O)CCOc2ccccc2)cc1 | nt | 13* | 13% | 9 | -19% | 22
N[C@@H](Cc1ccccc1)C(=O)N1CCC(C(=O)N[C@@H](CCC(=O)O)C(=O)O)CC1 | 18% | -4 | 11% | 6 | 27% | -1
Cc1ccc(NC(=O)c2ncn[nH]2)cc1 | 51% | 19* | 3% | -40 | -24% | 40
O=C(CN1C(=O)C2(SCC(=O)N2c2ccccc2)c2ccccc21)NCCc1ccccc1 (stereo not given) | nt | nt | nt | 0 | nt | nt
